The source of these data is PubChem BioAssay AID619 (University of Pittsburgh Molecular Library Screening Center, 2007).

The whole screen tested about 97,000 compounds, of which about 520 (0.54%) were called active. This excerpt belongs to a sample that is enriched for actives. Unmarked numbers belong to inactive results.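 How the source made its calls: active means inhibition of 50% or more in the single-concentration screen; inactive means inhibition below 50%.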

Serine/threonine-protein kinase PLK1 (Homo sapiens), sequence (P53350 whole entry, looked up): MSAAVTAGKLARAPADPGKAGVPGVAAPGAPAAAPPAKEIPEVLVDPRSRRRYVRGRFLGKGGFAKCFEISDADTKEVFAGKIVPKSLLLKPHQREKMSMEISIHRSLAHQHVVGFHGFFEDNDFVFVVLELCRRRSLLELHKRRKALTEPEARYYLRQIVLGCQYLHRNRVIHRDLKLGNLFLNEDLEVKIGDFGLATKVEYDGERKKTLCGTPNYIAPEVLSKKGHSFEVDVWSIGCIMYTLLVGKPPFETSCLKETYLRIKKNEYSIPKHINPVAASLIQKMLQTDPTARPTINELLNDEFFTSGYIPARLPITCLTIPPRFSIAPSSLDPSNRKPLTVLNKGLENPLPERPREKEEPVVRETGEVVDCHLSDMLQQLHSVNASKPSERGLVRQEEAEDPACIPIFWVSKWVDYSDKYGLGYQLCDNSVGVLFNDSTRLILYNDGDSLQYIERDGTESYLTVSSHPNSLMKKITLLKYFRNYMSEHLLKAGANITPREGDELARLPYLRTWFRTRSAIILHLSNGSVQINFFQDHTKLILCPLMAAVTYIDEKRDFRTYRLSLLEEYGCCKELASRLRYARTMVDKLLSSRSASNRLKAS

This assay concerns the target Serine/threonine-protein kinase PLK1 (Homo sapiens) (UniProt P53350). Put plainly: Plk1 peptide phosphorylation blockers – biochemical, TR-FRET, primary screen (AID 619).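 Further: 0% = DMSO max control and 100% = H-89 dihydrochloride min control.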 The following applies: recombinant PLK1 kinase, at 10 µM, hits give high values. (TR-FRET usually uses a lanthanide donor and a delayed reading to cut background.)
The inhibition is the change of the read-out against control, counted positive when it falls. `C=CCn1c(SCc2c(C(=O)OC)sc(N)c2C(=O)OC)nnc1-c1ccc(Cl)cc1`: the inhibition was 0.32%.

Take `O=C(/C=C/c1ccccc1)N/C(=C/c1ccccc1)C(=O)Nc1ccccc1O`: the inhibition is -4.44%.

Consider `CCOC(=O)C1=C(C)NC2=C(C(=O)CC(C)(C)C2)C1c1ccsc1` (stereo not given), for which the inhibition was -9.3%.

For the molecule `CCC(=O)NNc1cc(=O)c2c(=O)n(C)c(=O)n(C)c2[nH]1`, the inhibition was -9.06%.

Turning to `Cc1ccc(S(=O)(=O)NCC(=O)N2CCN(c3ccccn3)CC2)cc1`, the inhibition is -12%.

`CCCc1nc2scc(-c3ccc(C)cc3)c2c(=O)n1N`: the inhibition is 5.26%.

For the molecule `O=C(CSCc1ccc([N+](=O)[O-])cc1)Nc1cccc(C(=O)Nc2ccccc2C(=O)O)c1`, the inhibition was -6%.

With `COc1ccc(CC(=O)Nc2sc(Cc3ccccc3)c(C)c2C(N)=O)cc1`, the inhibition is -12%.

As for `CCCc1nnc(NC(=O)c2cccs2)s1`, the inhibition was -6.49%.

In the case of `COc1ccc(C2Nc3ccccc3C(=O)N2Cc2ccccc2)cc1Cn1nnc2ccccc21` (stereo not given), the inhibition is -11.2%.

Take `Cc1ccnc(N2C(=O)c3ccccc3C2Nc2ccc3c(c2)OCCO3)c1` (stereo not given): the inhibition is 75.7% (active).

In the case of `O=C(NCCCN1CCOCC1)c1cc2c(s1)CCC2`, the inhibition was 12.4%.

Take `CC(=O)c1cnn(-c2cc(Oc3ccc(F)cc3)ncn2)c1C`: the inhibition was -5.47%.

On to `CN(CCC#N)c1ncnc2scc(-c3ccccc3)c12`, for which the inhibition is 54.3% (active).

Regarding `CC(Oc1ccc(F)cc1F)C(=O)/C=C/N(C)C` (stereo not given), the inhibition is 0.09%.

As to `CCN1CCN(C(=O)c2cc3cc4ccc(OC)cc4nc3s2)CC1`, the inhibition is -4.82%.

Regarding `Cc1ccc(Cc2cnc(NC(=O)/C(C#N)=C/c3ccc(-c4cccc([N+](=O)[O-])c4)o3)s2)cc1`, the inhibition was -5.56%.

As to `CCN1C(=O)/C(=C2/Sc3ccc(OC)cc3N2C)SC1=Nc1ccc(C)cc1`, the inhibition was -9.58%.

As to `COc1ccccc1NS(=O)(=O)N(C)C`, the inhibition is -7.41%.

For the molecule `CCc1ccc2c(c1)cc(CN(C(=S)Nc1ccccc1Cl)C1CC1)c1nnnn12`, the inhibition is -115%.

On to `Cc1ccc(C(=O)N/C(=C/C=C/c2ccccc2)C(=O)NCc2ccco2)cc1`, for which the inhibition was -5.76%.

Regarding `CCC(=O)NCCc1nc2ccccc2n1CC`, the inhibition is -12.5%.

Take `COc1ccc(Nc2nc(Cl)nc(NCc3ccco3)n2)cc1`: the inhibition is -10.4%.

Regarding `Cc1ccc(-n2c(=O)cc(N3CCN(Cc4ccccc4)CC3)[nH]c2=O)cc1`, the inhibition was -1.26%.

In the case of `CCOC(=O)C1=C(NC(=S)NC(=O)c2ccccc2)c2ccccc2CC1(C)C`, the inhibition is 5.6%.

As for `CCN(CC)Cc1cc(C(C)=O)ccc1O`, the inhibition is -5.02%.

Take `CCOC(=O)c1c(C)oc2cc(Br)c(OCC(N)=O)cc12`: the inhibition was -3.79%.

As for `O=C(Nc1ccc2c(c1)CCC2)c1cccc(S(=O)(=O)N2CCN(c3ccc(F)cc3)CC2)c1`, the inhibition is -5.86%.

With `Cc1c(Cl)c([N+](=O)[O-])nn1Cc1ccc(C(=O)N/N=C\c2cc(Cl)ccc2O)o1`, the inhibition was -11.3%.

Consider `CCOC(=O)c1ccc2c(c1)nc(SCC(=O)NC(C)C)n2CC`, for which the inhibition is -12.9%.

Consider `CNC(=O)CSc1nnc(CCc2ccccc2)n1-c1ccccc1`, for which the inhibition was -5.54%.

As for `CC1CSc2nnc(CCc3ccccc3)n21` (stereo not given), the inhibition is 85.2% (active).

On to `CN1CCN(c2ccc([N+](=O)[O-])c(Sc3nc4ccccc4[nH]3)c2)CC1`, for which the inhibition was -5.67%.

With `COCC(=O)Nc1ccc(Br)cc1`, the inhibition is 2.4%.

Regarding `CCC(C)NC(=O)CCCc1ccccc1` (stereo not given), the inhibition was 3.26%.

Turning to `C=CCNC(=S)N/N=C/c1ccc(OCc2ccccc2)cc1`, the inhibition is 7.95%.

With `CC(=O)Nc1ccc(NC(=O)c2sc3nc4c(c(-c5ccc(C)cc5)c3c2N)CCC4)cc1`, the inhibition was -27.3%.

Consider `O=C(Nc1ccc(F)c(Cl)c1)C1CCN(S(=O)(=O)c2cccnc2)CC1`, for which the inhibition was -7.65%.

As to `COc1ccc(CCN2C(=O)C3CC=C(C)CC3C2=O)cc1OC` (stereo not given), the inhibition was -10.2%.

Consider `CC(c1ccccc1)n1c(NCCCn2ccnc2)nc2c1c(=O)[nH]c(=O)n2C` (stereo not given), for which the inhibition is -13.2%.

As for `Cc1cccc(N2C(=O)C3C(c4ccccc4)OC4(C(=O)c5ccccc5C4=O)C3C2=O)c1` (stereo not given), the inhibition was -6.04%.

In the case of `O=C(Nc1ccc(S(=O)(=O)N2CCc3ccccc3C2)cc1)c1ccccc1`, the inhibition was -9.1%.

For `Cc1ccc(Nc2nc(C)cc(C)c2C(N)=O)cc1`, the inhibition is -8.3%.

`CCOc1[nH]n(-c2ccc(Cl)cc2)c(=O)c1C=Nc1ccc(O)cc1`: the inhibition was -12.9%.

As to `COc1cccc(/C=N/NC(=O)C(=O)N2CCCC2)c1`, the inhibition is -9.34%.

Turning to `COc1ccc(-n2c(SCC(=O)NCc3ccco3)nnc2-c2c[nH]c3ccccc23)cc1`, the inhibition is -3.5%.

Consider `Cc1cccc(N2C(=O)SC(N(CC(=O)O)c3cccc(C)c3)C2=O)c1` (stereo not given), for which the inhibition was 68.7% (active).

Turning to `N#CC1=C(N)N(c2ccccc2)C2=C(C(=O)CCC2)C1c1ccccc1` (stereo not given), the inhibition is -9.12%.

On to `COc1ccc(C2=NOC3(CC(=O)N(c4ccc(Cl)cc4)C3=O)C2)c(OC)c1` (stereo not given), for which the inhibition was -9.65%.

As for `Cn1nc(C(F)(F)F)c(C(=O)Nc2cccc(C(F)(F)F)c2)c1SCc1ccc(Cl)cc1`, the inhibition is -9.84%.

In the case of `CN(C(=O)CSc1nnc(N)s1)c1c(N)n(Cc2ccccc2)c(=O)[nH]c1=O`, the inhibition was -0.95%.

Turning to `CCn1c(C)nc2c1C(=O)c1ccccc1C2=O`, the inhibition was -6.21%.

`Cc1ccoc1C(=O)Nc1cccc(Oc2ccccc2)c1`: the inhibition is 1.94%.

With `O=C(NCc1ccccn1)c1cc(-c2ccccc2Cl)on1`, the inhibition was -11.3%.

With `N#CCCN(CCC#N)c1nnc(-c2ccccc2)s1`, the inhibition is -13.8%.

With `CC1CC(C)CN(C(=O)CSc2nnc(CSc3ncccn3)n2C)C1` (stereo not given), the inhibition was -3.56%.

For `COc1ccc(C2=Nc3cc(C)ccc3OC2)cc1`, the inhibition was -6.91%.

For `CCOC(=O)N1CCN(S(=O)(=O)c2ccc(C(=O)Nc3ccc(F)cc3F)cc2)CC1`, the inhibition was -7.78%.

In the case of `O=C(CSc1ncnc2c1cnn2CCc1ccccc1)Nc1ccc(F)cc1`, the inhibition is -7.32%.

Consider `O=C(CNC(=O)Cc1ccccc1)NCC(=O)OCC(=O)c1ccccc1Cl`, for which the inhibition was -4.92%.
